For 31 molecules, composite z-score results are on record in PubChem BioAssay.

Where “and” joins values, the source holds several entries; their conditions need not be identical. Identical values can stand only once. Calls of active or inactive are those of the source.

This experiment concerns XIP peptide (Xip251-270) binding. In words: small-molecule binders of XIP peptide, primary screen, biochemical, small-molecule microarray, fluorescence 635/667 nm, 0.1 µg/mL protein (AID 1182). To be noted: fluorescent protein binding, 635 nm, higher = more signal, called active from +8 up or from −8 down.
As for `C=CCN(CCCC)C(=O)C1N(CCOCCO)C(=O)C2C(C(=O)O)C3C=CC21O3` (stereo unspecified), the composite z-score was 0.175 (inactive) and 0.306 (inactive). For the molecule `COC(=O)[C@@]1(Cc2ccccc2)[C@H]2c3cc(C(=O)N(C)C)n(Cc4ccc(C)c(F)c4F)c3C[C@H]2CN1C(=O)c1ccccc1`, the composite z-score is -0.103 (inactive) and -0.157 (inactive).

`COC(=O)C1=C(C)N(Cc2ccccc2)C2=C3C(=O)N(c4ccccc4)C(=O)[C@@H]3[C@@](O)(C(=O)OC)C(=O)N2[C@@H]1c1ccccc1`: the composite z-score was 0.357 (inactive) and 0.908 (inactive). As to `C=C(C)C(=O)OC[C@@H]1CN2[C@@H](CC[C@@H](C)[C@@H]2c2ccc(Br)cc2)C(=O)O1`, the composite z-score was 0.0138 (inactive).

As for `CC(C)=NO[C@@H](C)c1cc(-c2c(C)cc(C)cc2C)no1`, the composite z-score was -0.386 (inactive). As for `C=CCN(C(=O)C1N(CCCCCCO)C(=O)C2C(C(=O)O)C3C=CC21O3)C(C)(C)C` (stereo unspecified), the figure is -0.501 (inactive) and -0.559 (inactive); as for `C=C[C@@H](OC)[C@H](O)c1ccc(OC)c(O)c1`, 0.263 (inactive) and -0.18 (inactive). `C=CCN(C(=O)C(c1cccs1)N(C(=O)/C=C\C(=O)O)C(C)(C)CO)c1ccc(OC)cc1` (stereo unspecified): the composite z-score was -0.114 (inactive) and 0.302 (inactive). Consider `CCOC(=O)CCN1C(=O)[C@H]2[C@H]3[C@H](O)[C@H](O)CC(=NNC(=O)OCC)[C@@H]3CC[C@H]2C1=O`, for which the composite z-score was 0.872 (inactive). As for `COC(=O)C1=C(C)N(Cc2ccccc2)C2=C(C(C)=O)C[C@@](O)(C(=O)OC)C(=O)N2[C@@H]1c1ccccc1`, the figure is 0.411 (inactive) and 1.64 (inactive); as for `CC(C)=NOCc1ccc(-c2cn([C@@H]3COC[C@H]3O)nn2)cc1`, 0.364 (inactive). As for `CCOC(=O)[C@@H]1CC=C2CC1C(=O)N1CCC[C@@H]1[C@H]2O[Si](C)(C)C(C)(C)C` (stereo partly specified), the figure is -1.06 (inactive) and -0.793 (inactive); as for `C[C@@H]1CC[C@H]2C(=O)O[C@H](CN=[N+]=[N-])CN2[C@H]1c1ccc(Br)cc1`, -0.036 (inactive) and -0.0365 (inactive); as for `Cc1cc2c(nc1C)CCCN2CC(O)CN1CCCc2nc(-c3ccc(Br)cc3)ccc21` (stereo unspecified), 1.5 (inactive) and 4.73 (inactive). As for `COC(=O)C1=C(C)N(Cc2ccccc2)[C@]23O[C@](C(=O)OC)(C(=O)N2[C@@H]1c1ccccc1)[C@H]1C(=O)N(c2ccccc2)C(=O)[C@H]13`, the figure is 0.229 (inactive) and 0.555 (inactive); as for `COC(=O)C1=C(C)N(Cc2ccccc2)C2=C3C(=O)N(C)C(=O)[C@@H]3[C@@](O)(C(=O)OC)C(=O)N2[C@@H]1c1ccccc1`, 0.214 (inactive) and -0.566 (inactive); as for `CO[C@@H]1COC(=O)[C@H](Cc2ccccc2)NC(=O)CC=C[C@@H](C)[C@H](OC)COC(=O)[C@@H](C)NC(=O)CC=C[C@H]1C`, 0.219 (inactive) and 0.97 (inactive).

Take `CCOC(=O)NN=C1C[C@@H](O)[C@@H](O)[C@@H]2[C@@H]3C(=O)N(Cc4ccccc4)C(=O)[C@@H]3CC[C@@H]12`: the composite z-score is -0.479 (inactive). Consider `C=CCN(C(=O)C1N(c2c(Cl)cccc2CO)C(=O)C2C(C(=O)O)C3C=CC21O3)C(C)(C)C` (stereo unspecified), for which the composite z-score is 0.13 (inactive) and -0.96 (inactive). Then `CO[C@@H]1COC(=O)CC=C[C@H](C)[C@@H](NS(=O)(=O)c2ccc(C)cc2)COC(=O)CC=C[C@@H]1C`, with 1.11 (inactive) and 0.147 (inactive); and `Cc1ccc(S(=O)(=O)OC[C@@H]2CN3[C@@H](CC[C@@H](C)[C@@H]3c3ccc(Br)cc3)C(=O)O2)cc1`, with 0.589 (inactive) and -0.699 (inactive); and `COC(=O)C1=C(C)N(Cc2ccccc2)[C@]23O[C@](C(=O)OC)(C(=O)N2[C@@H]1c1ccccc1)[C@H]1C(=O)N(C)C(=O)[C@H]13`, with 0.0247 (inactive) and -0.317 (inactive). For `COC(=O)[C@H](C)NC(=O)CCC1CC(OC(=O)NCCc2ccc(F)cc2)CC2(CCCC(COC(=O)NCCCN3CCCC3=O)O2)O1` (stereo partly specified), the composite z-score is 0.348 (inactive). `C#CCCCON=C1C[C@@H](O)[C@@H](O)[C@@H]2[C@@H]3C(=O)N(C4CCCCC4)C(=O)[C@@H]3CC[C@H]12`: the composite z-score was 0.57 (inactive). As for `C=CC[C@@H](O)c1ccc(OCCO)cc1`, the figure is -0.0335 (inactive) and 0.172 (inactive); as for `C=CCN(C(=O)C(c1cccs1)N(C(=O)/C=C\C(=O)O)c1c(Cl)cccc1CO)c1ccc(OC)cc1` (stereo unspecified), 0.861 (inactive) and 0.113 (inactive); as for `CCCC[C@@H]1CN2[C@H](c3ccc(Br)cc3)[C@@H](C)CC[C@H]2C(=O)O1`, 0.744 (inactive) and -0.433 (inactive). As for `CO[C@@H]1COC(=O)CC=C[C@H](C)COC(=O)[C@H](C)NC(=O)CC=C[C@H]1C`, the figure is -0.0437 (inactive); as for `C[C@@H]1CC[C@H]2C(=O)N3[C@@H](CC[C@@H](C)[C@@H]3c3ccc(-c4ccco4)cc3)C(=O)N2[C@H]1c1ccc(-c2ccco2)cc1`, 1.47 (inactive); as for `CCCCCN1CC=CC23O[C@@H]4C=CCCOC(=O)C4[C@H]2C(=O)N(C(C)CO)[C@@H]3C1=O` (stereo partly specified), 0.79 (inactive) and 0.201 (inactive).

In the case of `CO[C@H]1COC(=O)CC=C[C@H](C)[C@H](OC)COC(=O)[C@@H](C)COC(=O)CC=C[C@@H]1C`, the composite z-score is -0.205 (inactive) and 0.308 (inactive).
